# PubChem BioAssay AID862 (The Scripps Research Institute Molecular Screening Center, 2007)
# About 1,700 (0.89%) of roughly 190,000 compounds were called active.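 The calls were made as follows: active = inhibition above the mean inhibition across all screened compounds plus 3 SD (cut at about 44% in these data); inactive = the rest.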 Shown is part of a subset that was picked to be rich in actives.
# Experiment: IL-6 driven STAT3 reporter inhibitors, primary screen, U3A cells, luciferase, luminescence, MLSCN library (AID 862);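 also: 0% = DMSO only wells and 100% = 100 µM nifuroxazide control wells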
# Conditions: IL-6 STAT3-luciferase reporter, at 5.5 µM, active compounds read high, host cell line lacks STAT1
row,SMILES,inhibition
1,O=C(O)CCC(=O)Nc1nc2ccc([N+](=O)[O-])cc2s1,13.9% (inactive)
2,COc1ccccc1Oc1ccc(S(=O)(=O)Nc2cccnc2)cc1,48.9% (active)
3,O=C(O)c1ccc(N/N=C/c2cn(-c3ccccc3)nc2-c2cccs2)cc1,1% (inactive)
4,CC1(C)C2CC=C(/C=N/NC(=O)c3ccc(Cl)cc3)C1C2 (centres undefined),-5.9% (inactive)
5,CC(=O)c1c(C)[nH]c(C(=O)Nc2cc(S(=O)(=O)N(C)C)ccc2C)c1C,13.2% (inactive)
6,CCn1c(/C=C/c2ccc([N+](=O)[O-])o2)nc2ccccc2c1=O,25.7% (inactive)
7,Cc1cc(=O)oc(C)c1C(=O)N1CCCCC1,6.3% (inactive)
8,COc1ccc(C(=O)Nc2ccccc2C(=O)N/N=C/c2ccc(O)c(OC)c2)cc1,106% (active)
9,COc1cccc(C(=O)Nc2ccc(NC(=O)c3ccco3)cn2)c1,12.2% (inactive)
10,COc1ccccc1NC(=O)c1c(Br)cnn1C,25.4% (inactive)
11,C/C(=N\NC(=O)CNC(=O)C(c1ccccc1)c1ccccc1)c1ccc(C)cc1,-6.9% (inactive)
12,Fc1cccc(CSc2nnc3ccc(-c4ccncc4)nn23)c1,9.1% (inactive)
13,O=C(CC(O)(C(F)(F)F)C(F)(F)F)Nc1ccc(Cl)c(Cl)c1,65.1% (active)
14,COc1ccc(NC(=O)c2cc3nc(-c4ccccc4)cc(C)n3n2)cc1OC,17.9% (inactive)
15,O=C(CN1CCN(c2ccccn2)CC1)N1CCc2ccccc21,1.6% (inactive)
16,O=C(COC(=O)c1ccc(O)cc1)Nc1nccs1,-5.6% (inactive)
17,CN(C)S(=O)(=O)c1ccc(NC(=O)COC(=O)c2n[nH]c3ccccc23)cc1,49.3% (active)
18,N#Cc1nc(COc2ccc(-c3ccccc3)cc2)oc1NCc1cccnc1,45.2% (active)
19,O=C(NCCCn1ccnc1)C(=O)c1cn(CC(=O)N2CCCCCC2)c2ccccc12,6.5% (inactive)
20,CC(C)Oc1ccc(CCc2nnc(SCC(=O)O)n2-c2ccccc2)cc1,13.3% (inactive)
21,Cc1ccc(CN(Cc2cccnc2)C(=S)Nc2cccc(Cl)c2C)cc1,9.3% (inactive)
22,CCCOC(=O)c1[nH]c2c(c1C)C(=O)CC(c1cc(OC)c(OC)c(OC)c1)C2 (centres undefined),47.1% (active)
23,OCCCC1CCCCN1Cc1nc(Cc2ccccc2Cl)no1 (centres undefined),4.3% (inactive)
24,CCOc1ccc(N2C(=O)Nc3ccccc3C2(O)C(=O)NCc2ccco2)cc1 (centres undefined),4.6% (inactive)
25,Cc1ccc(-c2cn(S(=O)(=O)c3cccc([N+](=O)[O-])c3)nc2N)cc1,12.3% (inactive)
26,Cc1nc(CNS(=O)(=O)c2cccnc2)cs1,5.7% (inactive)
27,CC(=O)NC(Cc1ccc(F)c(F)c1)C(=O)NC1CCN(c2nnnn2-c2ccccc2)CC1 (centres undefined),10.3% (inactive)
28,Cn1c(CNC(=O)C(C)(C)C)nc2ccccc21,15.4% (inactive)
29,O=C(CN1C2=NCCN2c2ccccc21)c1cccs1,0% (inactive)
